{"source": "PubChem BioAssay AID493008", "about": "(The Scripps Research Institute Molecular Screening Center, 2010)", "note": "Out of some 340,000 compounds screened, about 800 (0.24%) were called active.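 How the source made its calls: active means activation above the mean over all tested compounds plus 3 SD (cut at about 30% in these data); inactive means the rest.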 This excerpt belongs to a sample that is enriched for actives.", "data": [{"molecular_target": "Troponin I, cardiac muscle (Homo sapiens) + Troponin T, cardiac muscle (Homo sapiens) + Troponin C, slow skeletal and cardiac muscles (Homo sapiens) (UniProt P19429+P45379+P63316)", "experiment": "cardiac RTF calcium sensitivity activators, primary screen, biochemical, IANBD-TnC fluorescence, EC20 calcium (AID 493008);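 further: rise in fluorescence read as greater calcium sensitivity of cardiac thin filaments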", "conditions": "IANBD-labeled TnC RTF fluorescence at EC20 calcium; at 7.2 µM; active compounds read high", "values": [{"smiles": "Cn1c(O)c(C=NCCCC(=O)O)c(=O)n(C)c1=O", "activation": "2.93% (inactive)"}, {"smiles": "CCCCC(=O)N/N=C/c1c(O)n(CC)c(=S)n(CC)c1=O", "activation": "93.2% (active)"}, {"smiles": "CN1CCc2cc3c(cc2[C@H]1[C@@H]1OC(=O)c2c1ccc1c2OCO1)OCO3", "activation": "0.04% (inactive)"}, {"smiles": "COc1ccccc1N=C1SCCCN1C", "activation": "-2.56% (inactive)"}, {"smiles": "O=C(N/N=C/c1c(O)n(Cc2ccccc2)c(=O)[nH]c1=O)c1ccccc1", "activation": "0.31% (inactive)"}]}]}
